# Only some compounds are listed: those with a hit (about 9.4% of all), similar ones and a draw of the others.
# Rab9 promoter act: Rab9 promoter activation. Huh7 Rab9 promoter-luciferase reporter, luminescence, 24 h. Potency, µM (doses to about 9.22 µM), inactives show at the highest dose activation, negative = inhibition, most hits filed as activators. 2.8% of 320,000 active. AID 485297; further: % of control where 0% means no effect; nearly all actives have a fitted effect of over 60% in size
#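 Huh7 cells stably carrying a Rab9 promoter-luciferase reporter, 1500 cells per well in OP-MEM I with 10% FBS, treated with compound 24 hours at 37C. Luciferase activity read by luminescence after 10 minutes with Amplite reagent.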
# NPC1 promoter act: NPC1 promoter activation; Huh7 NPC1 promoter luciferase reporter, 24 h; Potency, µM (series often up to 9.22 µM), for inactives: top-dose activation, usual class: activators; 2.4% of 320,000 active; further: % of control where 0% means no effect; nearly all actives have a fitted effect of over 60% in size
#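 Stable NPC1-promoter luciferase Huh7 line; cpd (DMSO) 24 h, 37 °C, 5% CO2; Amplite luciferase reagent 10 min RT; luminescence readout. qHTS format.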
# FLuc modulator: inhibits or activates purified firefly luciferase, miR-21 counter-screen. P08659. purified FLuc, Km substrates, luminescence inhibition. Potency, µM (titrated, usually from 57.5 µM), for inactives: at the highest dose activity change, negative = inhibition, actives largely listed as inhibitors. 6.9% of 360,000 active. AID 588342;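 further: plate controls were vehicle for no effect and reference inhibitor for full effect; nearly all actives have a fitted effect of over 55% in size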
# Target sequence (P08659 whole entry, looked up): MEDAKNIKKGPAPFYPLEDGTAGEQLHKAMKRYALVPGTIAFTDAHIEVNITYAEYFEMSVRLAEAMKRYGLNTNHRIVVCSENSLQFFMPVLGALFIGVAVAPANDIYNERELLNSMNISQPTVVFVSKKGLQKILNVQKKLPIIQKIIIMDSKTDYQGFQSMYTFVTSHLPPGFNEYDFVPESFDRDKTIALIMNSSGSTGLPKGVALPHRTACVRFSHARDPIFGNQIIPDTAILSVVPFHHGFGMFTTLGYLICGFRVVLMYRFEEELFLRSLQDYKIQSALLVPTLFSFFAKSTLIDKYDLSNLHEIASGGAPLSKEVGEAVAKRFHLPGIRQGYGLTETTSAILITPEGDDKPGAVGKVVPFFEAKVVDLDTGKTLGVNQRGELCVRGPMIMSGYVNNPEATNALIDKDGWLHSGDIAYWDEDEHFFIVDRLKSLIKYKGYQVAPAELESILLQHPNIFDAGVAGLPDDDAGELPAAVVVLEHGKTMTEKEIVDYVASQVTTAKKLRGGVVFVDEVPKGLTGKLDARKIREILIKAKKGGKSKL
#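 Purified P. pyralis luciferase, 10 nM final, with Km-level 10 uM D-luciferin and 10 uM ATP in 50 mM Tris acetate pH 7.5, 10 mM Mg acetate, 0.01% Tween-20, 0.05% BSA; 6-point qHTS titration about 60 µM downward; luminescence read.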
# ELG1 genotox: induces genotoxicity in HEK293T cells with luciferase-tagged ELG1 | HEK293T ELG1-luciferase reporter, luminescence, 16 h | Potency, µM (doses to about 46 µM), inactives show at the highest dose activity change, positive = activation, actives largely listed as activators | 1.3% of 330,000 active | AID 504466; further: % of control where 0% means no effect; nearly all actives have a fitted effect of over 60% in size
#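 Genotoxicity was scored as increased ELG1-luciferase reporter signal, measured by ONE-Glo luminescence (30 min, room temperature). Compound or vehicle exposure of the HEK293T reporter cells lasted 16 hr at 37°C.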
# ELG1 DNA repair: inhibitors of ELG1-dependent DNA repair in HEK293T cells; 2.3% of 330,000 active; Potency, µM (series often up to 46.1 µM), for the others: at the top dose activity change, negative = inhibition, most hits filed as inhibitors; AID 504467; HEK293T ELG1-luciferase reporter, luminescence, 16 h; DNA damage induced by 5-fluorouridine; further: on the % scale 0 is the no-effect control and ±100 the full control effect; nearly all actives have a fitted effect of over 55% in size
#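 5-Fluorouridine DNA damage + compound/DMSO, 2,000 cells/well, 16 h, 37 °C/5% CO2. ONE-Glo, 30 min RT, luminescence. Readout = decrease in reporter signal.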
# SMN2 splice up: increases expression of the SMN2 splice variant; HEK293 SMN2-luciferase splicing reporter, luminescence, 30-36 h; Potency, µM (titrated, usually from 46.1 µM), for the others: at the top dose activity change, positive = activation, usual class: activators; 2.8% of 210,000 active; AID 1458; further: % of control where 0% means no effect; nearly all actives have a fitted effect of over 55% in size
#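 qHTS luciferase splicing reporter: luminescence rises when SMN2 exon 7 is included in transfected HEK293 cells. Compound exposure lasted 30-36 h at 37C, with 4.5 mM final sodium butyrate as control, followed by a ONE-Glo read.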
# * marks the source's active call; other numbers are inactive results; ? = inconclusive; . = not tested or not shown; [ ] = another dose, or the depositor's remark. The call rests on the fitted dose curve; in most records, active means well fitted curve in the direction sought with a large enough effect; inconclusive means small, poorly fitted or top-dose-only effect, or another doubt; inactive means no such curve, though single readings can be large; an effect the other way counts as inactive or inconclusive. Potency means the concentration at half of the fitted maximal effect.
SMILES,Rab9 promoter act,NPC1 promoter act,FLuc modulator,ELG1 genotox,ELG1 DNA repair,SMN2 splice up
CCCc1ccc(-c2cc(NC(=O)CSc3nnc(N)s3)n(-c3ccccc3)n2)cc1,1.3µM*,2.5µM*,0.21µM*,?,?,.
O=C(NCCc1cccs1)c1ccc(Cl)cc1,0.32µM*,0.35µM*,1.2µM*,?,?,.
CCOC(=O)c1ccc(NC(=O)CN(C)S(=O)(=O)c2ccc(Br)s2)cc1,-8%,1%,?,0%,26µM*,-19%
COc1ccc(-n2c(=O)c3sc4ccccc4c3n(Cc3ccccc3C)c2=O)cc1OC,.,.,-2%,.,.,5%
CCOc1ccc(NC(=O)n2ncc3c(C)cccc32)cc1,1.4µM*,0.45µM*,1.3µM*,?,?,.
Cc1ccc2oc(=O)c3cc(C(=O)Nc4ccccc4C(N)=O)sc3c2c1,.,.,-3%,.,.,1%
O=C(CSc1ccccc1C(=O)N1CCN(c2ccc([N+](=O)[O-])cc2)CC1)N1CCCC1,.,.,.,-5%,15µM*,.
Cc1cc(OC(=O)c2ccccc2Br)cc(=O)n1C,-2%,3%,21µM*,-5%,?,-1%
O=C(Nc1ccc(S(=O)(=O)N2CCCC2)cc1)c1ccc(CN2CCOCC2)cc1,-18%,-25%,-1%,-5%,?,-49%
CC(=O)Oc1c(Br)cc(N(C(C)=O)S(=O)(=O)c2ccccc2)c2ccccc12,20%,3%,-13%,-17%,23µM*,.
CS(=O)(=O)c1ccc2nc(NC(=O)c3cc4ccccc4o3)sc2c1,?,?,2.7µM*,1%,?,21%
O=C(CCCCCNC(=O)N1CCn2c1nc1ccccc12)NCc1ccccc1,-2%,0%,?,-1%,-22%,.
Cc1ccccc1-c1nnn(Cc2ccc(F)cc2Cl)n1,-1%[1.84 µM],16%,17µM*,9%,?,.
O=C(Nc1ccccc1)N1CCCc2ccccc21,-1%,0%,-14%,5%,7%,14%
COc1ccc(NC(=O)CN2CCN(Cc3ccccc3)S2(=O)=O)c(OC)c1,.,.,5%,.,.,.
O=C(O)c1cc(-c2ccc(-c3c(-c4ccc5c(c4)OCO5)noc3-c3ccsc3)cc2)nc2ccccc12,21%,?,19µM*,3%,?,.
Cc1ccc(C(C)C)c(OCC(=O)NCC2(N(C)C)CCCCC2)c1,.,.,0%,.,.,.
O=C1N=C(N2CCN(c3ccccc3)CC2)S/C1=C/c1cccs1,3%,7%,?,-5%,?,4%
O=[N+]([O-])c1ccc2c(N=Nc3ccc4ccccc4c3O)c(O)cc(S(=O)(=O)O)c2c1,.,.,.,.,.,-2%[9.22 µM]
Cc1c(O)nc2sc3ccccc3n2c1=O,0%,0%,-5%,-2%,4%,.
Cc1ccc(N=Nc2c(=O)[nH]n3c(C)cc(C)nc23)cc1,0%,1%,-2%,2%,10%,-24%
CCc1ccccc1NC(=O)[C@@H](c1ccccc1)N1Cc2ccccc2C1=O,.,.,-13%,.,.,-6%
C=CCNC(=O)c1ccc(-c2cccc([N+](=O)[O-])c2)o1,?,?,?,?,?,22µM*
NC(=S)Nc1nc2ccccc2s1,7%,11%,?,7%,?,28%
O=Cc1cn(-c2ccccc2)nc1-c1ccccc1,-1%,4%,12µM*,0%,?,.
SMILES,Rab9 promoter act,NPC1 promoter act,FLuc modulator,ELG1 genotox,ELG1 DNA repair,SMN2 splice up
CC(=O)c1csc(COc2ccc(Cl)cc2)n1,0.79µM*,0.89µM*,24µM*,?,?,.
O=C(NCCc1cccs1)c1ccc(Cl)c(Cl)c1,2.2µM*,3.2µM*,11µM*,?,?,.
COc1ccc(-c2nc3sc(CCNC(=O)C(=O)Nc4ccc(C)c(F)c4)c(C)n3n2)cc1,.,.,-6%,.,.,.
COc1ccc(C(=O)c2c(C(F)(F)F)oc3c2C(=O)c2ccccc2C3=O)cc1,-34%,-22%,-2%,-27%,10µM*,-69%
COc1cccc(CNC(=O)c2sc3nc(C)cc(C)c3c2-n2cccc2)c1OC,.,.,-4%,.,.,.
CCCCOC(=O)c1nnc(-c2ccccc2)o1,2%,1%,12µM*,3%,0%,.
CSc1cccc(NC(=O)c2ccccn2)c1,4µM*,?,11µM*,?,?,?
N#Cc1c(N2CCN(C(=O)c3ccco3)CC2)nc(-c2ccccc2)c2c1CCCC2,7%,0%,1%,-12%,26µM*,-44%
CCn1c(O)c(N=Nc2ccc3ccccc3n2)c2ccccc21,1.1µM*,3.2µM*,3µM*,5.8µM*,?,.
COc1ccc(N(CC(=O)Nc2ccc(Cc3ccncc3)cc2)S(=O)(=O)c2ccccc2)cc1,2%,-1%,2%,-10%,-30%,.
Cc1ccc(-c2csc(N/N=C/C=C/c3ccccc3)n2)cc1,0%,-3%,-13%,0%,0%,1%
Cc1[nH]c2ccc(C(=O)N3CCN(Cc4ccccc4)CC3)cc2c1C,3%,16%,6µM*,2%,17%,.
CCN1CCN(c2ccc(NC(=O)c3ccc(Br)o3)cc2)CC1,?,?,17µM*,16µM*,?,.
COc1cccc(-c2ccnc3c(-c4ccc(F)cc4)c(C)nn23)c1,.,.,8.5µM*,.,.,15%
O=C(NCCc1csc(-c2cccnc2)n1)c1ccc(Cl)cc1,-1%,-2%,9.5µM*,-3%,-9%,.
Cc1ccc(Nc2ncnc3ccccc23)cc1,1.8µM*,?,12µM*,17%,?,.
CCOC(=O)Cc1csc(NC(=S)NC(=O)c2ccc(F)cc2)n1,5%,-2%,?,-1%,18%,-7%
CC(C)(C)c1cccc(OCCCSc2ncccn2)c1,4%,-1%,?,3%,?,-20%
C[C@@H]1C=C[C@](Cc2ccccc2)(C(=O)NCCCNc2ncc(C(F)(F)F)cc2Cl)N1C(=O)c1ccccc1,.,.,.,.,.,-17%
COc1nc2cc(C)ccc2cc1-c1noc(-c2cccnc2)n1,1%,5%,2%,0%,15%,-8%
CC(NC(=O)c1ccc(C(C)(C)C)cc1)C(=O)O (stereo not drawn),0%,-3%,?,1%,?,?
COc1ccc(CC(=O)NCC(c2cccs2)S(=O)(=O)c2ccc(Cl)cc2)cc1 (stereo not drawn),.,.,-12%,.,.,.
O=C(/C=C\Nc1ccc(Br)cc1)c1cccnc1,1.3µM*,1.8µM*,0.95µM*,21µM*,?,.
O=C(Nn1cnnc1)c1cc2c(s1)CCCC2,2%,7%,21µM*,4%,?,7%
